Compounds with a hit are over-represented: about 0.99% of the library has one in this group of screens.
cardiac RTF act: increases calcium sensitivity of human cardiac regulated thin filaments. hit rate 0.24% among 340,000. activation, % at 7.2 µM. IANBD-labeled TnC RTF fluorescence at EC20 calcium; 0% EC20 calcium, 100% full calcium. P19429+P45379. AID 493008;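 active = activation above the mean over all tested compounds plus 3 SD, cut at about 30% in these data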;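 also: rise in fluorescence read as greater calcium sensitivity of cardiac thin filaments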
LANA-H2A inh: blocks KSHV LANA binding to histone H2A/H2B; Q9QR71; cell-free LANA-H2A/H2B peptide, fluorescence polarization; inhibition, % (no concentration beside the values); hit rate 0.6% among 320,000; AID 2629; in the data active = inhibition mostly above about 10%, no sharp cut-off; inactive = mostly below about 6.7%
LANA DNA inh: blocks KSHV LANA C-terminal domain binding to DNA | MBP-C-LANA/FAM-LBS DNA binding, fluorescence polarization | hit rate 0.078% among 340,000 | inhibition, % at 9 µM;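 active = highest replicate inhibition at or above 60% at 9 µM, even if other replicates fall short; inactive = all replicates below 60% inhibition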;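 also: 0% = neutral control wells and 100% = 4 µM acridine orange control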
Cardiac RTF inh: cardiac RTF calcium desensitization | IANBD-labeled cardiac RTF, Ca2+ fluorescence | hit rate 0.12% among 340,000 | P19429+P45379 | inhibition, % at 7.15 µM;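 active = inhibition above the mean inhibition of all tested compounds plus 3 SD, cut at about 17% in these data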;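 also: assay run at fixed EC70 calcium of 1.6 mM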
Keap1-Nrf2 PPI: Keap1-Nrf2 (human) interaction inhibition | Keap1 Kelch-Nrf2 peptide fluorescence polarization, 1536-well | inhibition, % at 9.4 µM | hit rate 0.15% among 340,000 | AID 504523; in the data active = inhibition above about 12%;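 also: human Keap1 Kelch domain with fluorescein labeled Nrf2 9mer peptide probe; 0% = neutral control wells and 100% = peptide positive control; higher means more block of Keap1 binding to Nrf2 peptide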
RTF Ca inh conf: confirmation of inhibitors of cardiac thin filament calcium sensitivity | reconstituted cardiac thin filaments, calcium sensitivity fluorescence | inhibition, % at 7.15 µM | shares compounds with Cardiac RTF inh | hit rate 8% among 360; in the data active = inhibition above about 18%
* hit, by the source's call; . = no result given.

SMILES	cardiac RTF act	LANA-H2A inh	LANA DNA inh	Cardiac RTF inh	Keap1-Nrf2 PPI	RTF Ca inh conf
Fc1ccccc1CSc1ccc(-c2ccco2)nn1	-5	1	2	19*	-3	-2
COc1ccc(-c2cc(C(F)(F)F)n3nc(C(=O)Nc4cc(C)on4)cc3n2)cc1OC	-1	0	0	-12	1	.
COc1ccc(C(=O)Nc2ccc(C)cc2C(=O)c2ccccc2)c(OC)c1	8	1	1	17*	1	-2
COc1ccccc1C(=O)NC(=O)COC(=O)CCOc1ccccc1C	-14	2	0	28*	0	-1
O=C(CCC1CCCC1)N1CCN(S(=O)(=O)c2ccc(Br)cc2)CC1	-3	-1	1	-3	-2	.
O=C1CC(c2ccco2)CC2=C1C=Nc1ccccc1N2 (stereo unspecified)	-4	9	1	-18	-1	.
C=CC[C@@H](CC(=O)OC(C)(C)C)C(=O)OC[C@@H]1CCCN1C(=O)[C@@H](CC=C)CC(=O)N[C@@H](CO)Cc1ccccc1	7	1	3	7	-6	.
CCOP(=O)(OCC)C(C#N)=C1SCN(c2ccc(Cl)cc2)CS1	1	3	-1	-4	-3	.
CC[C@@H](C(=O)[C@@H](C)[C@@H](O)[C@H](C)[C@@H]1O[C@@H]([C@@H](CC)C(=O)O)CC[C@@H]1C)[C@H]1O[C@]2(C=C[C@@H](O)[C@]3(CC[C@@](C)([C@H]4CC[C@](O)(CC)[C@H](C)O4)O3)O2)[C@H](C)C[C@@H]1C	2	.	-2	20*	2	-2
CCOC(=O)C1(Cc2cccc(OC)c2)CCN(Cc2cccc(OCC)c2O)CC1	3	-2	-2	-3	-2	.
CCCC(C)NC1=NCCCCC1 (stereo unspecified)	0	4	1	18*	-8	-6
COc1cc2c(cc1OC)CN(C(=O)CNC(=O)c1ccc(OC(F)F)cc1)CC2	-1	-7	1	-6	4	.
CCOC(=O)C1CCCN(c2nc3ccccc3nc2C(C#N)C(=O)OCC)C1 (stereo unspecified)	7	7	-13	3	-36	.
Cc1ccc(-c2cc(C(=O)N/N=C/c3ccco3)[nH]n2)cc1	4	-6	-2	17*	-5	-6
Cc1nc2c(-c3ccc(Cl)cc3)cnn2c(N)c1-c1ccc(F)cc1	-11	1	1	-6	-2	.
CCOc1ccc2nc3cc(N=Nc4ccc(N)nc4N)ccc3c(N)c2c1	-12	.	0	25*	5	41*
Cc1ccccc1OCC(=O)OCC(=O)NCCNC(=O)COC(=O)COc1ccccc1C	-10	-4	0	17*	-2	0
O=c1cc2c(=O)oc3cc(O)c(O)oc3c2c(O)c1O	-51	.	112*	87*	-3	68*
CN(c1ccccc1)S(=O)(=O)c1ccccc1Br	4	-4	2	17*	-3	0
CCCCCCCCCCCCCCCC(=O)OC(CC(=O)O)C[N+](C)(C)C (stereo unspecified)	5	.	1	18*	5	-5
C=CCOC(=O)C1=C[C@@H](c2coc3ccccc3c2=O)[C@H](CCCO)[C@@H](OCC)O1	11	-1	1	-20	-4	.
O=C(NCc1ccccc1)c1ccc(F)c(S(=O)(=O)N2CCOCC2)c1	-29	-4	1	63*	4	-1
Nc1ncc(Br)cc1S(=O)(=O)N1CCCCCC1	-2	3	-1	2	2	.
COc1ccc(S(=O)(=O)N2CCC(C(=O)NCCC(=O)NCc3ccncc3)CC2)cc1	6	-2	0	-11	0	.
CCN(CC)CCNC(=O)c1ccc(Sc2ccc(C)cc2)c(NC(C)=O)c1	-1	2	-1	18*	-4	-5
Oc1ccc(-c2nc(-c3ccc(F)cc3)c(-c3ccncc3)[nH]2)cc1	2	.	-1	20*	-1	1
COC(=O)C1CN(S(=O)(=O)c2ccccc2)CCN1S(=O)(=O)c1ccccc1 (stereo unspecified)	-4	2	-1	-5	-2	.
C=CCOc1ccc(CNCc2cccnc2)cc1	1	-2	-3	-7	-2	.
O=C(COC(=O)c1cc(=O)[nH]c2ccccc12)Nc1ccc(F)cc1	-1	6	2	4	-3	.
COc1cccc(OCc2cc(C(=O)N3CCN(C4CCCCC4)C(=O)C3)no2)c1	-4	-2	3	-8	-3	.

From PubChem BioAssay
